Only a selection was taken, and hits are over-represented in it overall.
PI5P4K alpha inh = qHTS for Inhibitors of phosphatidylinositol 5-phosphate 4-kinase (PI5P4K) | Phosphatidylinositol 5-phosphate 4-kinase type-2 alpha (Homo sapiens), P48426 | PI5P4Kalpha enzyme, ADP-Glo luminescence, 60 min; hits give low values | max response, % | hit rate 1.2% among 330,000; active means max response of -50% or lower; inconclusive means between -30% and -50%; inactive means -30% or higher; further: value at the top dose of about 77 µM; on the % scale 0 is the no-effect control and ±100 the full control effect
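ADP-Glo luminescence end-point read after a 60 min room-temperature kinase reaction of PI5P4Kalpha plus substrate, initiated with ATP at 5 microM final. Buffer: 0.038 M HEPES pH 7.4, EGTA, 0.1% CHAPS, 5% DMSO.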
PI4K2A block = qHTS for small molecular inhibitors of PI4K2A | hit rate 0.13% among 420,000 | Phosphatidylinositol 4-kinase type 2-alpha (Homo sapiens), Q9BTU6 | purified PI4K2A, ADP-Glo luminescence, 1 h; hits give low values | activity change, negative = inhibition, % at 76.9 µM; in the data active means activity change below about -50%; inconclusive means mostly about -30% to -49%;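 further: -100% = wells without enzyme as full effect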
Target sequence (Q9BTU6 whole entry, looked up): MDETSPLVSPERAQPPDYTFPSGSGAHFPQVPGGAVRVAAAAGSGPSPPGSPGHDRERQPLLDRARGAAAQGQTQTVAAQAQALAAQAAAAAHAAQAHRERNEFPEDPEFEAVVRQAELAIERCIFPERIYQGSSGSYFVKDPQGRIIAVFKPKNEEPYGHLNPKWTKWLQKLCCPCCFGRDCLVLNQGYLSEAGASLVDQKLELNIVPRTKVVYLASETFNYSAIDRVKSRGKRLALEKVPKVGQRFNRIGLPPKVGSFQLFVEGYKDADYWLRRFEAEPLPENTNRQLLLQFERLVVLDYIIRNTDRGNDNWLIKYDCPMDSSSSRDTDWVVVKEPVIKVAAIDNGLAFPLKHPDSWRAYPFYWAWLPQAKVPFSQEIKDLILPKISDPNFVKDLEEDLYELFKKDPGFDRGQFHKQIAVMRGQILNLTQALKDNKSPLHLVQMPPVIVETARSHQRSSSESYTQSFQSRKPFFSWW
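PI4K2A activity was measured by ADP-Glo luminescence: enzyme (4 ug/mL stock) and phosphatidylinositol (1.2 mM stock) in Tris pH 7.5/MgCl2/EGTA/Triton X-100 buffer were reacted with ATP (300 microM stock) for one hour at ambient temperature.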
Tb PFK inh-1 = qHTS Assay to Find Inhibitors of T. brucei phosphofructokinase; ATP-dependent 6-phosphofructokinase (Trypanosoma brucei brucei), O15648; T. brucei PFK, ADP-Glo luminescence; Potency, µM (highest dose often 57.5 µM), inactives show at the highest dose activity, negative = inhibition, hits mostly inhibitors; hit rate 0.17% among 330,000;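 further: potency means the concentration at half of the fitted maximal effect; 0% = uninhibited 1x PFK enzyme wells and -100% = no-enzyme wells; nearly all actives have a fitted effect of over 60% in size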
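1.25 nM PFK with 0.5 mM F6P and 0.1 mM ATP in 0.1 M TEA pH 8.0, 5 mM MgCl2, incubated 45 min at room temperature; ADP measured by ADP-Glo luminescence; compounds titrated up to 57 uM.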
Pin1 inh = qHTS Assay to Find Inhibitors of Pin1; hit rate 0.009% among 390,000; Potency, µM (titrated, usually from 115 µM), inactives show top-dose activity, negative = inhibition, most hits filed as inhibitors; Pin1 FP peptide displacement, HiFluor488, 10 min; Peptidyl-prolyl cis-trans isomerase NIMA-interacting 1 (Homo sapiens), Q13526; active means well fitted inhibition curve with a large enough effect in the polarisation, with a control signal flat, not every such curve was filed as active; inconclusive means small, poorly fitted or top-dose-only effect, or effect the other way, or a change in a side signal; inactive means no such curve, though single readings can be large or run the other way; the % refers to the polarisation; further: potency means the concentration at half of the fitted maximal effect; on the % scale 0 is the no-effect control and ±100 the full control effect
Target sequence (Q13526 whole entry, looked up): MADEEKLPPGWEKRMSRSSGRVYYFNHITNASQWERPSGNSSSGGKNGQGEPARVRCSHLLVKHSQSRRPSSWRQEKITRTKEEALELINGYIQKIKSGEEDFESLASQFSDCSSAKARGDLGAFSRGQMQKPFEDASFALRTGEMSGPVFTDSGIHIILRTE
Tb PGK inh = qHTS Assay to Find Inhibitors of Phosphoglycerate Kinase; hit rate 0.043% among 380,000; Phosphoglycerate kinase, glycosomal (Trypanosoma brucei brucei), P07378; PGK/GAPDH coupled, Kinase-Glo luminescence, 60 min; Potency, µM (titrated, usually from 57.5 µM), without a hit: at the top dose activity change, negative = inhibition, most hits filed as inhibitors; further: potency means the concentration at half of the fitted maximal effect; on the % scale 0 is the no-effect control and ±100 the full control effect; nearly all actives have a fitted effect of over 60% in size
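Luminescent ATP detection (Kinase-Glo Plus) follows a 60-minute room-temperature incubation, with wells lacking PGK as controls. Buffer: 100 mM TEA (pH 7.6), 5 mM MgCl2, 0.01% Tween-20. Coupling enzyme GAPDH (100 nM final) supplies unstable 1,3-BPG in-well.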
TbPFK ATP = Tb PFK orthogonal confirmatory assay using ATP depletion (Kinase-Glo Plus) as an alternative measure of Tb PFK activity: Hit Validation. shares compounds with Tb PFK inh-1. Potency, µM (doses to about 57.5 µM), for inactives: at the top dose inhibition. AID 504636, 2011. Tb PFK enzyme, ATP depletion, Kinase-Glo Plus luminescence. hit rate 47% among 1,100; calls by dose curve; further: potency means the concentration at half of the fitted maximal effect; nearly all actives have a fitted effect of over 60% in size
Tb PFK inh-2 = Inhibitors of T. brucei phosphofructokinase: Hit Validation; shares compounds with Tb PFK inh-1; purified T. brucei PFK, ADP-Glo luminescence, 45 min; Potency, µM (titrated, usually from 57.5 µM), for inactives: at the highest dose activity change, negative = inhibition, most hits filed as inhibitors; hit rate 41% among 1,100; AID 504637, 2011;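 further: potency means the concentration at half of the fitted maximal effect; plate controls were full PFK enzyme control for no effect and no enzyme control for full effect; nearly all actives have a fitted effect of over 60% in size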
* hit, by the source's call; i = inactive; ? = inconclusive; . = no result given. Unless noted, the call rests on the fitted dose curve; in most records, active means well fitted curve in the direction sought with a large enough effect; inconclusive means small, poorly fitted or top-dose-only effect, or another doubt; inactive means no such curve, though single readings can be large; an effect the other way counts as inactive or inconclusive.

SMILES	PI5P4K alpha inh	PI4K2A block	Tb PFK inh-1	Pin1 inh	Tb PGK inh	TbPFK ATP	Tb PFK inh-2
CC(C)(C)c1ccc(OCC(=O)Nc2ccc(Cl)cc2C(=O)c2ccccc2)cc1	.	-3.1	.	7.8%	.	.	.
Cc1ccc([N+](=O)[O-])cc1	2.3	-1.8	-3.4%	-0.9%	-1.7%	.	.
CCN(CC)CCOC(=O)c1ccc(N/C=C(/C#N)c2nc(-c3cc4ccccc4oc3=O)cs2)cc1	?	5.4	?	42.1%	-6.0%	-24.7%	?
CCn1cc2nc(SCc3cccc(C(F)(F)F)c3)n(Cc3ccc(OC)cc3)c(=O)c2n1	.	0.7	.	?	-6.5%	.	.
O=[N+]([O-])c1cccc(CN2CCN(Cc3ccc(Cl)cc3)CC2)c1	1.9	-7.3	-1.8%	-2.5%	-6.2%	.	.
CC(C)C[C@H]1N=C(c2ccccc2)c2ccccc2N(CC(=O)NC(C)(C)C)C1=O	.	3.9	.	.	.	.	.
O=C(O)c1ccc(Cl)c(S(=O)(=O)Nc2ccc3cn[nH]c3c2)c1	-20.6	4.1	?	-10.9%	-16.8%	9.4%	0.9%
Cc1c(Br)c([N+](=O)[O-])nn1CC(=O)Nc1ccccn1	6.4	-1.8	19µM*	1.4%	5.5%	19µM*	?
O=C(O)CC(C(=O)O)N1C(=O)/C(=C/C=C/c2ccco2)SC1=S (stereo unspecified)	-54.7*	?	8.49µM*	?	4.47µM*	2.13µM*	6.01µM*
CCN(CC)C(=O)c1ccc(NC(=O)c2cccc(C(F)(F)F)c2)cc1	-2.0	0.5	-0.4%	-4.2%	-0.4%	.	.
Cc1c(Br)c([N+](=O)[O-])nn1CC(=O)Nc1ccc(Cc2ccncc2)cc1	1.2	-4.0	13.5µM*	-14.2%	-6.3%	13.5µM*	21.3µM*
Cc1cc(C)c2c(=O)n(CC(=O)Nc3cccc(Cl)c3C)sc2n1	-87.0*	-3.3	4.78µM*	-2.9%	10.5%	?	6.01µM*
Cc1ccc(N2C(=O)/C(=C/c3ccc(CN(CCC#N)S(C)(=O)=O)o3)C(=O)NC2=S)cc1C	.	.	-11.1%	.	.	.	.
CC[n+]1c(C)sc2cc(C)ccc21	-4.5	-2.1	?	0.6%	-8.1%	-5.8%	-0.9%
CCC(=O)Nc1ccccc1	-4.5	-2.1	4.4%	1.9%	-8.5%	.	.
C=C1C(=O)C(C)=C2C(=O)N3Cc4[nH]c5ccccc5c4CC3(C(=O)OC)C12 (stereo unspecified)	.	-10.8	.	.	.	.	.
Cc1cc(/C=C2/C(=O)NC(=O)N(c3ccccc3)C2=O)c(C)n1-c1ccc(F)cc1	-6.8	-3.1	.	?	-10.7%	.	.
N#C/C(=C/c1ccc(O)c(O)c1)C(N)=S	.	-6.6	.	.	.	.	.
O=C(O)c1ccccc1C(=O)Nc1ccc(Br)c(C(F)(F)F)c1	-1.0	1.5	?	-0.3%	-3.6%	2.1%	-0.2%
CC(C)(C)N1C(=O)NC(=O)/C(=C\c2ccc3c(c2)CCN3CCCCl)C1=O	?	-15.9	24.1%	?	-3.5%	.	.
O=C1NC(=O)C(=Cc2c(Cl)cccc2Cl)C(=O)N1	?	-11.2	.	10.2%	1.8%	.	.
O=[N+]([O-])c1ccc(N2CCN(c3cccc(Cl)c3)CC2)cn1	5.3	2.0	12µM*	-11.7%	-1.1%	?	5.36µM*
O=C(O)c1ccc(Cl)c(S(=O)(=O)Nc2cccc(C(=O)Nc3cccc(C(F)(F)F)c3)c2)c1	-15.3	-1.1	?	-12.9%	-3.0%	?	?
O=C(O)c1ccc(=O)[nH]c1	.	-3.8	.	.	.	.	.
Cc1ccc(C(=O)NCc2ccc(Cl)c(Cl)c2)o1	0.0	3.3	10.7µM*	-3.3%	-5.2%	6.75µM*	23.9µM*
SMILES	PI5P4K alpha inh	PI4K2A block	Tb PFK inh-1	Pin1 inh	Tb PGK inh	TbPFK ATP	Tb PFK inh-2
O=C(Cc1cccc2ccccc12)Nc1cc(C(=O)O)cc(C(=O)O)c1	2.6	1.2	8.49µM*	-0.6%	-1.4%	1.9µM*	?
COc1cc2cc3c(N)c(C(=O)Nc4sc(C)c(C)c4C#N)sc3nc2cc1OC	.	-50.3*	?	?	.	-0.1%	15.7%
C/C(=N\NC(=O)c1ccncc1)c1c(O)n(Cc2ccccc2)c(=O)[nH]c1=O	?	-6.1	-12.5%	13.8%	-4.3%	.	.
O=C(CSc1ccsc1[N+](=O)[O-])Nc1cc(F)ccc1F	-94.0*	-4.9	?	?	?	6.75µM*	?
C=CCNC(=S)NNC(=O)c1cccn(Cc2ccc(Cl)c(Cl)c2)c1=O	.	10.4	8.49µM*	6.9%	-1.3%	8.49µM*	10.7µM*
NC1CC1c1ccccc1 (stereo unspecified)	.	3.1	.	.	.	.	.
Nc1nonc1C(=O)N/N=C/c1ccc(-c2ccc(Cl)c(C(=O)O)c2)o1	-24.3	-5.3	?	0.1%	-17.7%	-19.2%	?
Fc1ccc(NC(=S)Nc2ccccc2N2CCOCC2)cc1Cl	1.5	-4.8	?	-0.6%	i	4.7%	3.6%
CCN(CC)CCOC(=O)c1ccc(N/C=C(/C#N)c2nc(-c3ccc4c(c3)OCO4)cs2)cc1	-53.0*	0.1	?	?	i	-30.2%	?
COC(=O)c1c(NC(=O)Cc2cccs2)sc2c1CCCC2	?	-0.2	?	?	-6.2%	?	?
Cc1ccc(N2C(=O)NC(=O)/C(=C\C=C\c3ccco3)C2=O)cc1	-28.8	-22.4	?	?	-2.1%	.	.
Cn1cccc1/C=C1/SC(=S)N(CC(=O)O)C1=O	4.8	-3.1	?	?	-1.5%	-27.7%	?
Fc1ccc(CNc2ncnc3cc(Cl)ccc23)cc1	0.3	-0.8	19µM*	1.9%	i	?	26.9µM*
Cc1ccc(CNc2cc(C)nc3nc(-c4ccc(C)cc4)nn23)cc1	.	2.6	.	?	i	.	.
Cc1cc(C)n(-c2nc3nonc3nc2Nc2cccc(C)c2C)n1	10.8	-6.8	-0.1%	?	-8.6%	.	.
COc1ccc(NS(=O)(=O)c2ccc(C)c(NC(=O)CN3C(=O)NC4(CCCC4)C3=O)c2)cc1	2.1	-0.2	?	-11.5%	-7.4%	-27.4%	?

Screening results as filed in PubChem BioAssay.
